Source: PubChem BioAssay (National Center for Advancing Translational Sciences (NCATS))
Shown are actives, neighbours in structure and some others; about 6.5% of the full set was active somewhere.
VACV Venus inh: vaccinia inhibition (Venus reporter) | Vaccinia virus Venus reporter expression, fluorescence | Potency, µM (highest dose often 36.5 µM), hits mostly inhibitors | actives 0.46% (n = 330,000) | AID 720580; calls by dose curve; tested in A549 cells; note: nearly all actives have a fitted effect of over 30% in size
LASV entry inh: Lassa virus entry inhibition; Lassa virus pseudotype entry inhibition, cell reporter; Potency, µM (titrated, usually from 37.9 µM), hits mostly inhibitors; actives 1.2% (n = 300,000); AID 540256; calls by dose curve; tested in HEK293 cells; note: nearly all actives have a fitted effect of over 50% in size
VACV mCherry inh: inhibitors of vaccinia virus infection (mCherry reporter signal); AID 720579; actives 0.63% (n = 310,000); Vaccinia virus mCherry reporter infection, fluorescence; Potency, µM (titrated, usually from 36.5 µM), hits mostly inhibitors; calls by dose curve; tested in A549 cells; note: nearly all actives have a fitted effect of over 35% in size
Marburg entry inh: Marburg virus entry inhibition. AID 540276. actives 1.8% (n = 300,000). Potency, µM (top dose mostly 37.8 µM), most hits filed as inhibitors. Marburg virus pseudotyped entry inhibition, cell reporter; calls by dose curve; tested in HEK293 cells
FMDV inh: foot and mouth disease virus antiviral activity. FMDV antiviral cell-based qHTS. Potency, µM (series often up to 57.9 µM), actives largely listed as inhibitors. actives 1.2% (n = 410,000). AID 1159524; calls by dose curve; tested in HEK293T cells; note: read-out not given here; nearly all actives have a fitted effect of over 45% in size
HCMV inh: blocks human cytomegalovirus replication. HFF cells, HCMV-luciferase reporter, 72 h; stronger effect = lower value. activity change, negative = inhibition, % at 57.5 µM. actives 4.5% (n = 410,000); in the data active = activity change below about -60%; inconclusive = no clear call, values can overlap the other calls; inactive = above about -39%
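Screen run at 2 compound doses on HFFs infected with reporter HCMV, MOI 1 PFU/cell. Luciferase activity from cell lysates at 72 h post infection gave inhibition relative to buffer-only and Salinomycin wells.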
Large screens that a line does not name were inactive.

NC(=O)c1c(NC(=O)c2ccc([N+](=O)[O-])o2)sc2c1CCCC2	LASV entry inh inconclusive, VACV mCherry inh inconclusive
O=C(CSc1nnc(-c2ccccc2Br)o1)N1CCN(C(=O)c2ccco2)CC1	VACV Venus inh inconclusive, VACV mCherry inh 12.6µM (no result: FMDV inh)
CCOc1ccc(N(CC)S(=O)(=O)c2cc(Br)cc3c2N(C(C)=O)C(C)C3)cc1 (centres undefined)	LASV entry inh inconclusive, VACV mCherry inh inconclusive, Marburg entry inh inconclusive, FMDV inh 11.2µM, HCMV inh -62.9
O=c1nc(N/N=C/c2c[nH]c3ccccc23)cn[nH]1	LASV entry inh inconclusive, Marburg entry inh 8.9µM
CCN(CC(=O)Nc1ccc2c(c1)OCCO2)C(=O)CSCC(=O)Nc1ccc(C)cc1	none
CCC1CCCCN1S(=O)(=O)c1ccc(NC(=O)C2CCCO2)cc1 (centres undefined)	none
CCC1CCCCN1S(=O)(=O)c1ccc(NC(=O)c2cccs2)cc1 (centres undefined)	LASV entry inh 5.2µM
O=C(N/N=C/c1cccnc1)c1cc(-c2ccc(Cl)cc2)nc2ccccc12	none (no result: VACV Venus inh, LASV entry inh, VACV mCherry inh, Marburg entry inh)
CCCCn1c(N)c(N(CCC(C)C)C(=O)CN2C(=O)C3CCCCC3C2=O)c(=O)[nH]c1=O (centres undefined)	LASV entry inh inconclusive
CC(C)(C)C(=O)Cn1ncc(Br)c(Br)c1=O	FMDV inh inconclusive, HCMV inh -101 (no result: VACV Venus inh, LASV entry inh, VACV mCherry inh, Marburg entry inh)
CCOc1ccccc1N(CC(=O)N1CCC(C)CC1)S(=O)(=O)c1ccc(C)cc1	Marburg entry inh inconclusive
O=C(c1cccc(F)c1)N1CC(=O)N2[C@@H](CO)[C@@H](c3ccc(Br)cc3)[C@@H]2C1	none (no result: VACV Venus inh, LASV entry inh, VACV mCherry inh, Marburg entry inh, FMDV inh)
C[C@]12CCCCC3=CC(=O)C=C[C@@]31OCC2	none (no result: VACV Venus inh, LASV entry inh, VACV mCherry inh, Marburg entry inh, FMDV inh)
CC(C)NS(=O)(=O)c1ccc(OCC(=O)N2CCCC2)cc1	none (no result: FMDV inh)
COC[C@@H](O)[C@H]1OCc2ccccc2[C@@H]1C=Cc1ccccc1	none (no result: VACV Venus inh, LASV entry inh, VACV mCherry inh, FMDV inh, HCMV inh)
CCOC(=O)c1c(NC(=S)N2CCN(C)CC2)sc(C)c1-c1ccccc1	LASV entry inh 8.9µM, Marburg entry inh inconclusive, HCMV inh inconclusive
CC1(C)CC(=O)C(=Cc2cn(-c3ccccc3)nc2-c2ccc(Cl)cc2)C(=O)C1	FMDV inh inconclusive (no result: VACV mCherry inh)
O=C(Nc1ccccc1F)N1C[C@@H]2[C@H](c3ccccc31)[C@H](CO)N2C(=O)Nc1ccccc1	none (no result: VACV Venus inh, LASV entry inh, VACV mCherry inh, Marburg entry inh, FMDV inh)
N#CC1=C(N)N2C(=C(C#N)C1c1ccc(Br)cc1)Nc1ccccc12 (centres undefined)	LASV entry inh inconclusive, Marburg entry inh 9.2µM, FMDV inh inconclusive, HCMV inh -100.2 (no result: VACV Venus inh, VACV mCherry inh)
CCN(CC)CCN(C(=O)c1ccc(S(=O)(=O)N(C)C2CCCCC2)cc1)c1nc2c(C)cccc2s1	LASV entry inh inconclusive, Marburg entry inh inconclusive, FMDV inh inconclusive
O=C(CSc1n[nH]c(=O)[nH]c1=O)c1cccc([N+](=O)[O-])c1	HCMV inh inconclusive (no result: VACV Venus inh, LASV entry inh, VACV mCherry inh, Marburg entry inh)
Nc1nc(-c2ccccn2)nc(N)c1Cc1ccccc1F	LASV entry inh inconclusive, Marburg entry inh inconclusive, HCMV inh -102
O=C(COc1ccc(S(=O)(=O)NC2CCCCC2)cc1)N1CCN(c2cccc(Cl)c2)CC1	LASV entry inh inconclusive, Marburg entry inh inconclusive, FMDV inh inconclusive, HCMV inh -91 (no result: VACV Venus inh, VACV mCherry inh)
COC(=O)C1=C(C)N(Cc2ccccc2)C(=NCC(C)C)NC1c1cccc(F)c1 (centres undefined)	LASV entry inh inconclusive (no result: VACV Venus inh, VACV mCherry inh, FMDV inh, HCMV inh)
CC(Sc1nc2c(N)ncnc2n1CCOc1ccccc1)C(=O)O (centres undefined)	none (no result: VACV Venus inh, LASV entry inh, VACV mCherry inh, Marburg entry inh)
COCCCn1c(=O)c2sccc2n(Cc2ccc(C)cc2)c1=O	none (no result: VACV Venus inh, LASV entry inh, VACV mCherry inh, Marburg entry inh)
COc1ccccc1CC(=O)Nc1ccc([N+](=O)[O-])cc1O	LASV entry inh 6.3µM, VACV mCherry inh inconclusive, Marburg entry inh inconclusive, FMDV inh inconclusive, HCMV inh inconclusive
CC12CCC(=O)N1C(C(=O)N1CCN(S(=O)(=O)c3ccc(Br)cc3Cl)CC1)CS2 (centres undefined)	HCMV inh inconclusive
CNc1c2cccc(C)c2nc2c(C(=O)NCCN(C)C)cccc12	VACV Venus inh 2.2µM, LASV entry inh inconclusive, VACV mCherry inh 2.2µM, Marburg entry inh inconclusive, FMDV inh inconclusive, HCMV inh -100
N=C1/C(=C\c2coc3ccccc3c2=O)C(=O)N=C2SC(c3ccncc3)=NN12	FMDV inh 16µM
O=[N+]([O-])c1ccc(-c2nc(-c3cccs3)c(-c3cccs3)[nH]2)cc1	VACV Venus inh inconclusive, LASV entry inh inconclusive, VACV mCherry inh 11µM, Marburg entry inh inconclusive, FMDV inh 25µM
CCOC(=O)N1CCN(C(=O)CCl)CC1	VACV Venus inh 3.16µM, LASV entry inh inconclusive, VACV mCherry inh 2.24µM, Marburg entry inh inconclusive, FMDV inh inconclusive
O=c1cc(-c2ccc(O)cc2)oc2ccc3ccccc3c12	FMDV inh 5.62µM, HCMV inh -86.1 (no result: VACV Venus inh, LASV entry inh, VACV mCherry inh, Marburg entry inh)
